Laboratory results as given in PubChem BioAssay.
Values without a mark were called inactive.

Assay: E. coli acrAB mutant growth effects, primary screen, E. coli filamentation inducers, strain DRC39, OD650, 24 h (AID 1178);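 further: growth measured as culture turbidity by optical density at 650 nm; test concentration not given here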
Conditions: higher = more signal, called active from +8 up or from −8 down

Compound	z-score
NC(=O)[C@@]1(Cc2ccccc2)COC(c2ccc(OCCCO)cc2)=N1	2.1
CCOC(=O)C[C@H]1[C@H](OC(=O)c2ccc(C(=O)c3ccccc3)cc2)[C@@H](NC(=O)c2ccc3ccccc3n2)c2cc(OCCCO)ccc2N1C(=O)Cc1ccc(OC)cc1	-2.25
COC(=O)[C@@H]1N=C(c2ccc(OCCCO)cc2)O[C@@H]1c1ccccc1	0.714
CCOc1cc(C(O)C2C=CC3C(=O)NC(=O)C3N2Nc2ccc(Cl)cc2Cl)ccc1O (stereo not drawn)	-0.748
CCOC(=O)C=Cc1cccc(C)c1O	0.0457
COC(=O)[C@@]1(Cc2ccc(OC)cc2)[C@H]2c3cc(C(=O)N4CCCC4)n(CCO)c3C[C@H]2CN1C(=O)c1ccccc1	-0.614
CC1=C2[C@@H](CCc3ccccc3)OB(O)C[C@@H]2[C@@H]2C(=O)N(Cc3ccccc3)C(=O)[C@@H]2C1	-0.204
C=CC[C@@H](OC(=O)Nc1ccc(SC)cc1)c1ccc(O)c(F)c1	1.75
COCCCNC(=O)[C@@]1(CCC(=O)OC(C)(C)C)N=C(c2ccc(OCCCO)cc2)O[C@H]1c1ccccc1N=[N+]=[N-]	1.42
CCOC(=O)C[C@H]1[C@H](OC(=O)c2cc3ccccc3oc2=O)[C@@H](NC(=O)CC(C)C)c2cc(OCCCO)ccc2N1C(=O)c1ccc2ccccc2n1	-0.463
Cc1ccc(C(C)CC(O)C2C=CC3C(=O)N(c4ccccc4)C(=O)C3N2Nc2ccccc2)o1 (stereo not drawn)	0.1
CN(C)c1ccc(C(O)C2C=CC3C(=O)NC(=O)C3N2Nc2ccccn2)cc1 (stereo not drawn)	-0.738
CCCCN1CC=CC23O[C@@H]4/C=C\CCCOC(=O)C4[C@H]2C(=O)N(CCO)[C@@H]3C1=O (stereo partly drawn)	-0.088
COc1ccc([Si](C)(C)[C@@H]2[C@@H](CCO)O[C@]3(C(=O)N(Cc4ccccc4)c4ccc(N5C(=O)c6cccc7cccc5c67)cc43)[C@H]2C)cc1	2.16
Oc1ccc2cc[n+](Cc3cc4c(cc3Br)OCO4)cc2c1	0.364
CCCNC(=O)[C@@H]1c2ccccc2C(=O)N(Cc2ccc(OC(F)(F)F)cc2)[C@H]1c1ccc(CO)cc1	0.659
COCCOC(=O)N1C(=O)[C@@]2(c3cc(C#CC4=CCCCC4)ccc31)[C@H](c1ccccc1OCCO)N1[C@H](c3ccccc3)[C@H](c3ccccc3)OC(=O)[C@H]1[C@@H]2C(=O)NC[C@H](O)c1ccccc1	-0.609
O=C1N(CCS(=O)(=O)c2ccccc2)c2ccccc2[C@H]2OC(c3ccc(OCCCO)cc3)=N[C@@]12Cc1ccccc1	2.46
[N-]=[N+]=Nc1ccccc1C[C@]1(C(=O)NCCN2CCOCC2)COC(c2ccc(OCCCO)cc2)=N1	0.947
C=CC[C@@]1(C(=O)NCCCOC)N=C(c2ccc(OCCCO)cc2)O[C@@H]1c1ccccc1N=[N+]=[N-]	0.868
COC(=O)C1=CC(CCCO)=CC(c2ccc(CN3CCCC3)cc2)N(Cc2cccc(OC(F)(F)F)c2)C=C1C(=O)OC (stereo not drawn)	0.509
CCCC=C(CCC)[C@@H](NC(=O)c1cccs1)c1ccc(C(=O)OC)cc1	0.204
CC1=C2[C@@H](CCc3ccccc3)OB(O)C[C@@H]2[C@@H]2C(=O)N(C)C(=O)[C@@H]2C1	0.672
COCCOC(=O)N1C(=O)[C@@]2(c3cc(C#CC4(O)CCCCCC4)ccc31)[C@H](c1ccc(O)cc1)N1[C@H](c3ccccc3)[C@H](c3ccccc3)OC(=O)[C@H]1[C@@H]2C(=O)N1CCN(c2ncccn2)CC1	-0.462
COC(=O)[C@@]1(Cc2ccc(F)cc2)[C@H]2c3cc(C(=O)N(C)C)n(Cc4ccc(OC(F)(F)F)cc4)c3C[C@H]2CN1C(=O)c1ccccc1	-0.586
C=CCNC(=O)[C@H]1[C@@H]2C(=O)O[C@@H](c3ccccc3)[C@@H](c3ccccc3)N2[C@@H](c2ccccc2OCCO)[C@]12C(=O)N(C(=O)OCCOC)c1ccc(C#CC3(O)CCCCCC3)cc12	0.0979
C=C(COC)/C(=C/C[C@H](OC(=O)c1ccncc1)c1ccccc1OCCO)c1cc(C(=O)OC)ccc1OC	-1.31
CC(C)c1ccc(NN2C(C(O)c3ccc(C#N)cc3)C=CC3C(=O)N(c4ccccc4)C(=O)C32)cc1 (stereo not drawn)	-0.526
